The results in this text go back to PubChem BioAssay (Tox21).

The nature of assay [1]: qHTS assay to identify small molecule agonists of the vitamin D receptor (VDR) signaling pathway - cell viability counter screen (AID 743224). Also: nearly all actives have a fitted effect of over 50% in size. Also: potency is read from the fitted curve at half-maximal effect. In short, it runs like this:
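Counter screen for cytotoxicity: VDR-bla cells at 2,000 cells/well, 16 h compound exposure, then CellTiter-Glo luminescence after the beta-lactamase measurement.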
(In general: qHTS replaces the single test concentration by a dilution series.)

The nature of assay [2]: qHTS assay to identify small molecule antagonists of the vitamin D receptor (VDR) signaling pathway - cell viability counter screen (AID 743225). Also: % is scaled to controls: 0 for no effect and ±100 for the full control effect; nearly all actives have a fitted effect of over 50% in size. In short, it runs like this: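 HEK293T VDR-bla; cpd + 1a,25-(OH)2D3 3 nM final, 16 h 37C/5% CO2; B/G FRET substrate 2 h RT; then CellTiter-Glo 30 min RT, luminescence.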
Assay [3] is described as follows: qHTS assay to identify small molecule agonists of the NFkB signaling pathway (AID 1159509; active = well fitted curve in the direction sought with a large enough effect in the signal ratio in the repeat runs, not every such curve was filed as active; the % refers to the signal ratio; also: series mostly up to about 61 µM; % is scaled to controls: 0 for no effect and ±100 for the full control effect). In short, it runs like this: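 Pathway activation was measured in ME-180 cells stably expressing beta-lactamase under NF-kB response element control. Substrate cleavage was read as the 460/530 nm emission shift after 5 hr compound incubation.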
A short description of assay [4]: qHTS assay to identify small molecule agonists of the NFkB signaling pathway - cell viability counter screen (AID 1159515; calls by dose curve; also: series mostly up to about 61 µM; % is scaled to controls: 0 for no effect and ±100 for the full control effect; nearly all actives have a fitted effect of over 55% in size). In short, it runs like this: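 Counter screen run alongside the NFkB-bla agonist assay: ME-180 reporter cells exposed to compounds for 5 hr, then lysed with CellTiter-Glo in the same wells. Luminescence, read after 30 min, reflects viable cells.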

Assay [5] is described as follows: qHTS assay to identify small molecule agonists of the endoplasmic reticulum stress response signaling pathway (AID 1159516; active = well fitted activation curve with a large enough effect in the signal ratio in the repeat runs, not every such curve was filed as active; the % refers to the signal ratio; also: % is scaled to controls: 0 for no effect and ±100 for the full control effect). In short, it runs like this: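 For this screen, HeLa cells stably carrying beta-lactamase under the ER stress response element received test compounds, positive controls or DMSO for 5 hr at 37 C; B/G FRET substrate was then added and dual-wavelength emission recorded.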

Assay [6] in a line: qHTS assay to identify small molecule agonists of the endoplasmic reticulum stress response signaling pathway - cell viability counter screen (AID 1159517; calls by dose curve; also: series mostly up to about 61 µM; % is scaled to controls: 0 for no effect and ±100 for the full control effect; nearly all actives have a fitted effect of over 50% in size). In outline:
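ESRE-bla HeLa cells (1,500/well) were plated overnight at 37 C and exposed to compounds for 5 hr. After the 2 hr beta-lactamase substrate read, CellTiter-Glo went into the same wells, and luminescence was read after 30 min at room temperature.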

Assay [7] in a line: qHTS assay to identify small molecule antagonists of the retinoid-related orphan receptor gamma (ROR-gamma) signaling pathway - cell viability counter screen (AID 1159520). Also: % is scaled to controls: 0 for no effect and ±100 for the full control effect; nearly all actives have a fitted effect of over 50% in size. In outline: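 Cytotoxicity was read from cellular ATP (CellTiter-Glo luminescence) after 16 hr at 37 C with 1 uM doxycycline induction. The inducer was added 2 hr after compound transfer to Tet-on ROR gamma CHO cells.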

The target of assay [8] is Nuclear receptor ROR-gamma (Homo sapiens) (UniProt P51449). Kind of assay: qHTS assay to identify small molecule antagonists of the retinoid-related orphan receptor gamma (ROR-gamma) signaling pathway (AID 1159521; also: nearly all actives have a fitted effect of over 50% in size; also: potency is read from the fitted curve at half-maximal effect). In short, it runs like this: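 Cells were plated, rested 4 h at 37 C, exposed to compounds for 2 h, then given 1 uM final doxycycline hyclate to induce RORγ expression. After 16 h, ONE-Glo luminescence from the ROR response element reporter was measured.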

A short description of assay [9]: qHTS assay to identify small molecule agonists of the AP-1 signaling pathway - cell viability counter screen (AID 1159525; calls by dose curve; also: nearly all actives have a fitted effect of over 55% in size). In outline: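 Intracellular ATP by Cell Titer Glo luminescence (30 min, RT) in the same ME-180 AP-1-bla wells after the 5 h compound exposure at 37 °C. Normalised to tetra n-octyl ammonium bromide and DMSO controls.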
Assay [10] is described as follows: qHTS assay to identify small molecule agonists of the AP-1 signaling pathway (AID 1159526; calls by dose curve; also: % is scaled to controls: 0 for no effect and ±100 for the full control effect).
For assay [11], the target named is Retinoic acid receptor RXR-alpha (Homo sapiens) (UniProt P19793). In words: qHTS assay to identify small molecule agonists of the RXR signaling pathway (AID 1159527; calls by dose curve; also: % is scaled to controls: 0 for no effect and ±100 for the full control effect; nearly all actives have a fitted effect of over 35% in size). In short, it runs like this: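 Cells plated at 2,000/well, rested 5 hr at 37 C, pin-dosed with DMSO compound solutions, incubated 16 hr, then loaded with B/G FRET substrate for 2 hr at RT before dual-emission fluorescence reading.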

Assay [12] is described as follows: qHTS assay to identify small molecule antagonists of the retinoid acid receptor (RAR) signaling pathway - cell viability counter screen (AID 1159551). Also: % is scaled to controls: 0 for no effect and ±100 for the full control effect; nearly all actives have a fitted effect of over 35% in size. In short, it runs like this:
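Measured by luminescent ATP detection, viability reflects C3RL4 cells treated 6 h at 37 C with test chemicals in the presence of 1 uM (final) retinol.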

Assay [13] can be described thus: qHTS assay to identify small molecule antagonists of the retinoic acid receptor (RAR) signaling pathway (AID 1159552). In short, it runs like this:
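Retinol at 1 uM final stimulated RARE-luciferase expression in C3RL4 cells exposed to test compounds for 6 hr at 37 C. Reduced luminescence, read 30 min after detection reagent, indicated pathway antagonism.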

Assay [14] can be described thus: qHTS assay to identify small molecule agonists of the retinoic acid receptor (RAR) signaling pathway (AID 1159553). Also: % is scaled to controls: 0 for no effect and ±100 for the full control effect. In short, it runs like this:
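6 hr compound exposure (DMSO vehicle) of overnight-plated C3RL4 RARE-luc cells at 37 C; luminescence quantified after 30 min RT with luciferase reagent.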

A short description of assay [15]: qHTS assay to identify small molecule antagonists of the estrogen related receptor (ERR) signaling pathway - cell viability counter screen (AID 1224818). In short, it runs like this:
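Compounds dissolved in DMSO were applied to ERR cells seeded at 2,000 per well 6 h earlier. Cell viability followed 17.5 h later via 30-min CellTiter-Fluor fluorescence.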

Assay [16] in a line: qHTS assay to identify small molecule antagonists of the estrogen related receptor signaling pathway with the pleiotropic PPARgamma coactivator (PGC) cell viability counter screen (AID 1224822). In outline: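 Counter screen for cell viability: PGC/ERR cells, 6 h pre-incubation after plating, 17.5 h compound exposure at 37 C, fluorescence from CellTiter-Fluor after 30 min.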

Values joined by “and” are separate entries in the source; they are usually repeats but may differ in a detail not shown here. Identical values can stand only once. Records with an inconclusive call do not appear. A number with no mark means an inactive call. Active and inactive are the calls of the source. Unless noted, calls follow the shape of the dose curve; as a rule, active = well fitted curve in the direction sought with a large enough effect in the repeat runs; inconclusive = weak or mixed curves; inactive = no such curve, though single readings can be large; an effect the other way counts as inactive or inconclusive.

Chain of Retinoic acid receptor RXR-alpha (Homo sapiens) (P19793 whole entry, looked up): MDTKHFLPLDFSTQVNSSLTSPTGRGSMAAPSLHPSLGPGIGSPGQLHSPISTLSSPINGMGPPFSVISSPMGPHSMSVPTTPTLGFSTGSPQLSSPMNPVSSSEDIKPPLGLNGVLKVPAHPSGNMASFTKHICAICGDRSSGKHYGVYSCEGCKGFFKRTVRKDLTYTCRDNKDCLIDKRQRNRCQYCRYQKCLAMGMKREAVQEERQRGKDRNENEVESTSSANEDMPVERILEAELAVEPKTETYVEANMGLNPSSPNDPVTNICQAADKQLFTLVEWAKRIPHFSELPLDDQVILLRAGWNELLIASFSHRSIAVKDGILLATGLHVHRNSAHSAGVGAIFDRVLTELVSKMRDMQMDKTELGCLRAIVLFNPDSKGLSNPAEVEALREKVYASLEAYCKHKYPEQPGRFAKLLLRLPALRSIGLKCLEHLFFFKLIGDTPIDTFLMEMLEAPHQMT

As for `CC(C)(O)C(=O)c1ccccc1`, the Potency result in [1], in [2], in assay [8], in assay [9], in [11] and in assay [13] was “inactive” throughout. In assay [14], the Potency entry was “inactive”. For the same molecule, the outcome in assay [3], in assay [4], in assay [5], in assay [6], in assay [7] and in assay [10] was inactive. Also, in assay [12], the call was inactive.
With `CC(C)(C)c1ccc(O)c(O)c1`, the Potency in assay [1] was 25.4 µM (active); in assay [8], 25.2 µM (active) and 27.3 µM (active). Further, the molecule was called inactive in assay [3], in [4], in [5], in assay [6], in [7] and in assay [15]. In addition, the result in assay [16] was inactive. Moreover, the Potency entry in [9] is “inactive”.
As to `O=c1cc(CO)occ1O`, the Potency result in assay [1], in [2], in assay [8], in [9], in assay [11] and in assay [13] was “inactive” throughout. Further, the Potency result in [14] was “inactive”. Moreover, the result in assay [3], in assay [4], in [5], in assay [6], in assay [7] and in assay [10] was inactive. Moreover, the result in assay [12] was inactive.
For the molecule `Oc1ccc(C2CNCCc3c2cc(O)c(O)c3Cl)cc1` (stereo unspecified), the Potency result in assay [1], in [2], in assay [8], in assay [9], in assay [11] and in [13] was “inactive” each time. Further, the Potency entry in assay [14] is “inactive”. For the same molecule, the result in assay [3], in assay [4], in [5], in [6], in assay [7] and in assay [10] was inactive. Further, the molecule was called inactive in assay [12], in assay [15] and in assay [16].
Take `Nc1ccc(S(=O)(=O)Nc2ccnn2-c2ccccc2)cc1`: the Potency entry in assay [1], in assay [8], in assay [11] and in assay [14] was “inactive” in each case. For the same molecule, the outcome in [3], in [4], in assay [5], in assay [6], in assay [10] and in [15] was inactive. Besides, the molecule was called inactive in [16]. For the same molecule, the activity, negative = cytotoxicity in [7] is 2.08% [at 19 µM]. Moreover, the viability change, negative = cytotoxic in assay [9] was 2.53% [at 15.8 µM]. For the same molecule, the activity change, negative = cytotoxicity in assay [12] is 2.06% [at 19 µM]. Moreover, the activity, negative = inhibition in assay [13] is -19.4% [at 19 µM].
Take `CCCCCCCCCCCCCCCCC`: the Potency entry in assay [1], in assay [2], in [8], in assay [9], in assay [11] and in assay [13] was “inactive” throughout. Moreover, the Potency entry in [14] is “inactive”. Also, the molecule was called inactive in assay [3], in [4], in [5], in [6], in assay [7] and in assay [10]. Also, the outcome in [12] was inactive.
Take `Cc1ccc(Cl)cc1Cl`: the Potency result in [1], in assay [2], in [8], in assay [9], in [11] and in [13] was “inactive” in each case. In assay [14], the Potency result is “inactive”. Further, the call in assay [3], in assay [4], in assay [5], in assay [6], in [7] and in [10] was inactive. In addition, the molecule was called inactive in assay [12].
On to `CCOC(=O)c1c(C)n(C)c2ccc(O)cc12`, for which the Potency entry in assay [1], in assay [2], in assay [8], in assay [9], in assay [11] and in [13] was “inactive” throughout. In addition, in assay [14], the Potency entry was “inactive”. For the same molecule, the outcome in assay [3], in assay [4], in assay [5], in assay [6], in assay [7] and in [10] was inactive. In [12], the molecule was classed as inactive.
